In PubChem BioAssay AID2842 (Southern Research Institute, 2010):
Screen size: about 24,000 compounds; about 1,200 (5%) were called active. Roughly 2% stayed inconclusive and do not appear here. These entries were drawn from the full list. Values without a mark were called inactive. How the calls were made is not given here.

Assay: Mycobacterium tuberculosis H37Rv growth inhibition, putative kinase inhibitor library, confirmatory dose response (AID 2842);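 further: bacteria incubated one week before Alamar blue readout; 0% = bacteria only wells and 100% = bacteria with high antibiotic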
Conditions: M. tuberculosis H37Rv growth inhibition; CC50: measured here: Vero cell cytotoxicity; inhibition: active compounds read high

Compound	inhibition [%]
COc1ccc(Cn2cc(C(=O)c3ccc(Cl)cc3)c(=O)c3cc4c(cc32)OCCO4)cc1	14.9
CCOc1ccc(C(=O)Nc2c3c(nn2C(C)(C)C)CS(=O)C3)cc1 (configuration not stated)	6.89
CCCC(=O)Nc1nnc(-c2cccc(C)c2)s1	5.77
COC(=O)c1ccc(NC(=O)CSc2nnc(C)c(=O)n2N)cc1	6.15
Cc1ccc(NC(=O)CSc2nnc(CCC(=O)O)c(=O)[nH]2)cc1C	-8.56
O=c1cnnc(N/N=C/c2ccc(O)cc2O)[nH]1	45.3
O=C1C(=O)N(CCCN2CCOCC2)C(c2cccc(F)c2)/C1=C(\O)c1ccncc1 (configuration not stated)	-3.95
CCOc1ccc(N2CC(NC(=O)Nc3cccc(C)n3)CC2=O)cc1 (configuration not stated)	8.06
O=S(=O)(Nc1cc(Sc2ncn[nH]2)c(O)c2ccccc12)c1ccc(F)cc1	-6.45
COc1ccccc1NC(=O)CCCN1C(=O)c2cccc3cccc(c23)C1=O	16.8
COc1ccccc1NC(=O)c1oc2ccccc2c1NC(=O)c1ccc(Cl)c([N+](=O)[O-])c1	3.99
COc1ccc(OCC(=O)N/N=C/c2ccccc2O)cc1	-13
O=C(/C=C/c1cccs1)Nc1nncs1	-2.33
COc1cccc2c1OC(c1ccncc1)N1N=C(c3cc(C)ccc3O)CC21 (configuration not stated)	0.62
Cc1ccccc1NC(=O)CSc1nnc(Cn2c(=O)sc3ccccc32)n1C	-1.23
COc1ccc(-n2c(=O)[nH]c3c(C(N)=O)nc(-c4ccncc4)nc32)cc1	1.06
CC(C)c1nnc(SCc2c(Cl)ccc(Cl)c2Cl)n1N	-13.8
O=C(Nc1ccc2c(c1)OCO2)c1cnc2n(c1=O)CCS2	0.45
Cc1nnc(NC(=O)CSc2nc3c(c(=O)n2-c2ccccc2)SCC3)s1	-2.21

Compound	inhibition [%]
Cc1oc2c(CN3CCN(C)CC3)c(O)ccc2c(=O)c1-c1nc2ccccc2s1	-15.1
Cc1ccc(CSc2nc3c([nH]2)c(=O)n(C)c(=O)n3C)cc1	6.64
NC(=O)c1oc2ccccc2c1NC(=O)c1ccc(Cl)s1	14.6
Nc1nc(SCC(=O)Nc2ccc(F)cc2F)[nH]c(=O)c1NC(=O)c1ccc(Br)cc1	-9.37
Cc1cc2nnc(SCC(=O)Nc3ccccc3)n2c2ccccc12	0.4
COc1cccc(NC(=O)Nc2nc3c(s2)C(=O)CC(C)(C)C3)c1	8.4
CCN(c1ncnc(N)c1[N+](=O)[O-])C1CCCCC1	5.41
COc1ccc(NC(=O)CSc2nnc3ccc(-c4ccncc4)nn23)cc1	-9.39
O=C(CSc1nnc2[nH]c(=O)ccn12)Nc1ccc([N+](=O)[O-])cc1	-13.1
CN(CCC#N)c1ccc(C=C2C(=O)NC(=S)NC2=O)cc1	5.58
COC(=O)C1=C(C)NC(=O)NC1c1ccc(Cl)cc1 (configuration not stated)	1.95
CC(C)CCSc1nc2c(c(=O)[nH]c(=O)n2C)n1CC(O)COc1ccc(Cl)cc1 (configuration not stated)	21.4
COc1cccc(N2CC(C)Cn3c2nc2c3c(=O)[nH]c(=O)n2C)c1 (configuration not stated)	0.57
CC1Cc2nc(SCc3ccccn3)n(-c3ccc(F)cc3)c(=O)c2S1 (configuration not stated)	20
Cc1cccc(-n2ccnc2SCC(=O)Nc2nc3ccccc3s2)c1C	4.43
CCOc1ccc(/C(O)=C2\C(=O)C(=O)N(CCCn3ccnc3)C2c2ccc(F)cc2)cc1Cl (configuration not stated)	-17.6
CSc1ccc2nc(Nc3ccc(F)cc3F)sc2c1	8.52
C=CCOC(=O)C1=C(C)Nc2[nH]c(=O)[nH]c(=O)c2C1c1ccc(Cl)c(Cl)c1 (configuration not stated)	-6.17
Nc1nc(SCC(=O)N2CCCCCC2)[nH]c(=O)c1NC(=O)c1ccco1	-18.5

Compound	inhibition [%]
O=C(Nc1nc(-c2ccc(Cl)cc2Cl)cs1)c1ccc2c(c1)OCCO2	0.34
CC1=C(C(=O)Nc2ccc(Cl)cc2)C(c2ccccc2Cl)C(C#N)=C(SCC(N)=O)N1 (configuration not stated)	71.6
Cc1nc2sc(C(N)=O)c(N)c2c(-c2ccccc2)c1C(=O)Nc1ccccc1	1.79
CCOC(=O)c1cnc2ccc(OCC)cc2c1Nc1cccc(Cl)c1C	-5.22
COc1ccc(-n2c(=O)[nH]cc(C(=O)Nc3ccc4c(c3)OCO4)c2=O)cc1OC	1.59
Cc1ccccc1NC(=O)Cc1csc(NS(=O)(=O)c2ccc(Cl)cc2)n1	-5.2
Cc1ccnc(NC(=O)NC2CC(=O)N(c3ccc(F)cc3)C2)c1 (configuration not stated)	11.3
CCOC(=O)c1oc2ccccc2c1NC(=O)c1ccc(F)c(F)c1	3.18
CC1CCc2c(sc(NC(=O)c3ccc4ccccc4c3)c2C#N)C1 (configuration not stated)	1.23
CCCCCCCNC(=O)c1c(N)n(/N=C/c2ccco2)c2nc3ccccc3nc12	-9.39
O=C(O)COc1ccccc1/C=C1/SC(=S)N(NC(=O)c2ccco2)C1=O	-1.98
CNC(=O)c1c(NC(=O)CC2SC(=O)NC2=O)sc2c1CCCC2 (configuration not stated)	-3.54
Cc1ccc(C(=O)Nc2cc(C)c3c(=O)oc4ccccc4c3n2)cc1[N+](=O)[O-]	-2.97
O=C(CN1N=NC2C(=O)N(c3ccc(Cl)cc3)C(=O)C21)Nc1ccccc1Cl (configuration not stated)	0.65
COc1ccc(NC(=O)C2=C(C)Nc3ncnn3C2c2ccc(C#N)cc2)cc1 (configuration not stated)	-1.94
COc1ccc(/C(O)=C2\C(=O)C(=O)N(CCCn3ccnc3)C2c2cccc(F)c2)cc1Cl (configuration not stated)	-11.8
O=C(CSc1nc2c(c(=O)n1-c1ccc(Cl)cc1)SCC2)Nc1ccc2c(c1)OCO2	-11.7
Cn1c(SCC(=O)N2CCOCC2)nnc1-c1c[nH]c2ccccc12	-12.7
O=C(Nc1nnc(-c2ccc(F)cc2)s1)c1ccccc1	8.84
